From PubChem BioAssay
a7 integrin act = qHTS for Activators of Integrin-Mediated Alleviation for Muscular Dystrophy. Potency, µM (titrated, usually from 38.3 µM), for inactives: top-dose activation, most hits filed as activators. AID 624291, 2012. 350,000 tested, 0.064% active. alpha7betagal myoblasts, beta-gal FDG fluorescence, 48 h; active = well fitted activation curve with a large enough effect; inconclusive = small, poorly fitted or top-dose-only effect; inactive = no such curve, though single readings can be large or run the other way;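 also: potency is read from the fitted curve at half-maximal effect; 100% = response of the positive control SU9516; nearly all actives have a fitted effect of over 60% in size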
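alpha7betagal+/- myoblasts (passage 13, 250/well) treated 48 h at 37C with compounds at 1:260 dilution of DMSO stock. Lysed, then beta-galactosidase activity read as FDG fluorescence (ex 480/em 540) after 30 min, with pre-read for autofluorescence.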
D3 antag = qHTS of D3 Dopamine Receptor Antagonist: qHTS; D(3) dopamine receptor (Homo sapiens), P35462; D3R cells, DiscoveRx beta-arrestin luminescence, antagonist mode; stronger effect = lower value; max response, negative = inhibition, %; 360,000 tested, 2.5% active; in the data active = max response below about -50%; inconclusive = no clear call, values can overlap the other calls; also: % is scaled to controls: 0 for no effect and ±100 for the full control effect
Target sequence (P35462 whole entry, looked up): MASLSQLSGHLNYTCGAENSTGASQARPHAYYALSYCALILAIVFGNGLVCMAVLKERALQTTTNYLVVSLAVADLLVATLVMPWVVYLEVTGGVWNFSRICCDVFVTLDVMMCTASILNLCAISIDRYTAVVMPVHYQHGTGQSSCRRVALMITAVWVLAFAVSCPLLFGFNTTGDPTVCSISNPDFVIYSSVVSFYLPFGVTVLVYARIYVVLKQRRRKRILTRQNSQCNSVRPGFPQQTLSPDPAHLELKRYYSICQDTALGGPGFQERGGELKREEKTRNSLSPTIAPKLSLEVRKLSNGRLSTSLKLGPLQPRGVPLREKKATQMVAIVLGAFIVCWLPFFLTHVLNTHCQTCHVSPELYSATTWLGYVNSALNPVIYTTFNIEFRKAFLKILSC
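Cells expressing the human receptor were seeded at 1500 cells/well, incubated overnight at 37 degrees C in 5% CO2, then exposed to library compounds with dopamine controls for 90 minutes at 37 degrees C before luminescent detection.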
D3 ag = qHTS of D3 Dopamine Receptor Agonist: qHTS; 410,000 tested, 0.58% active; D(3) dopamine receptor (Homo sapiens), P35462; max activation, %; D3R DiscoveRx beta-arrestin cells, luminescence, 90 min; in the data active = max activation above about 30%; also: 0% is about no effect
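Agonist mode: compounds and dopamine controls were applied to plated cells for 90 min at 37 degrees C after an overnight attachment at 1500 cells/well. Luminescent read-out followed 30 - 60 minutes at room temperature with DiscoveRx detection reagent.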
* marks the source's active call; other numbers are inactive results; ? = inconclusive; nt = not tested or not shown; [ ] = another dose, or the depositor's remark. Rows were chosen to be rich in hits. Some 2.9% of all compounds tested hit in one or more screens of this group.

SMILES | a7 integrin act | D3 antag | D3 ag
COc1ccc(NC(=S)NC(=NS(=O)(=O)c2ccc(Cl)cc2)c2ccccc2)cc1 | -20.2% | 3.2 | -7.9
Cc1ccc([N+](=O)[O-])cc1N=C(c1cccc([N+](=O)[O-])c1)N1CCOCC1 | 14.1% | -17.9 | -13.8
COc1ccccc1C(=O)NNC(=O)C(=O)NC(C)C | 7.3% | 6.3 | 6.8
O=C(Nc1cccc(Cl)c1)c1cc(N=Nc2ccc([N+](=O)[O-])cc2Cl)ccc1O | 5.4% | -26.1 | 1.0
O=C(COc1cccc2ccccc12)NNC(=O)CSCCO | 17.5% | -50.5* | -3.0
O=C(Nc1ccccc1)Nc1nnc([C@@H]2C[C@H](O)[C@@H](CO)O2)s1 | nt | -67.8* | -11.8
Cc1ccc(OCC(=O)Nc2nonc2-c2ccc(Br)cc2)cc1 | nt | nt | 1.2
COC(=O)c1ccc(NC(=O)CCN2CCN(c3ccccc3)CC2)cc1 | -9.0% | 0.0 | 2.4
COc1ccc(CC(=O)NNC2=Nc3cccc4cccc2c34)cc1 | -12.1% | -78.9* | -22.2
O=C(C1CCCN(Cc2ccccc2C(F)(F)F)C1)N1CCCCC1 (stereo unspecified) | 13.1% | -87.7* | 0.8
COC(=O)C1=C(C(=O)OC)[C@@H]2Nc3ccccc3[C@@]23C[C@@H](C(=O)OC)N=C3N1 | 3.2% | -13.6 | -32.1
O=c1oc2ccccc2c(Nc2ccc3ccccc3c2)c1[N+](=O)[O-] | -6.4% | -85.7* | 0.7
CC(=O)Nc1c2c3c(cccc3n(C)c1=O)C(=O)c1ccccc1-2 | -9.5% | -50.6* | -14.5
O=C(c1ccc(N2CCN(C3CC(=O)N(Cc4cccs4)C3=O)CC2)cc1)c1cccnc1 (stereo unspecified) | -17.4% | 17.6 | -2.3
COc1ccc(CCNc2ccc(C(CC(N)=O)NC(=O)Cc3ccc(Br)cc3)cc2[N+](=O)[O-])cc1 (stereo unspecified) | -23.3% | 0.0 | -8.9
Cc1ccc(C(=O)NNC2=Nc3cccc4cccc2c34)cc1 | -38.4% | -73.6* | -24.5
CCOC(=O)c1nnc(-c2ccccc2)o1 | 2.7% | 7.6 | -3.8
COc1ccc(C(=O)NCC(=O)NCC2COc3ccccc3O2)cc1 (stereo unspecified) | 11.2% | -52.1* | 0.0
O=C(Nc1cc(Br)c(O)c(Br)c1)c1cccc(NC(=O)c2ccco2)c1 | -7.5% | 12.7 | 1.3
O=C(CSc1ccccn1)Nc1nonc1[N+](=O)[O-] | -84.6% | -70.3* | -3.5
O=C(CSc1nnnn1Cc1ccccc1)c1ccccc1 | 2.9% | -57.8* | -2.0
CC(C)(CN1CCCC1)NS(=O)(=O)c1ccc(Cl)cc1 | 6.2% | 0.0 | -13.3
CCOC(=O)C1CCN(CC(C)(C)NS(=O)(=O)c2ccc(C)cc2)CC1 | -10.2% | 9.7 | -15.1
CN1C(=O)/C(=C2/C=Cc3ccccc3N2CCCS(=O)(=O)O)SC1=S | 11.5% | -124.6* | -25.4
Cc1cccc(C)c1OCCN1CCCC1 | -11.2% | -7.6 | -10.0
SMILES | a7 integrin act | D3 antag | D3 ag
CCOc1ccc(C(=O)NCC(=O)NCCSc2ccc(Br)cc2)cc1OCC | -31.5% | ? | -5.0
CC1CCN(CCCNC(=O)c2coc3nc4ccccc4nc23)CC1 | -39.3% | -77.8* | -0.9
CC(C(=O)O)c1cccc(Oc2ccccc2)c1 (stereo unspecified) | nt | -62.2* | -28.8
O=C(CCC(=O)N1CCN(c2cccc(Cl)c2)CC1)N1CCN(c2ccccc2)CC1 | 6.2% | 1.1 | 5.8
O=C(Nc1nccs1)c1cc(-c2ccccc2)nc2ccccc12 | -17.9% | 16.2 | 44.1*
CCC(C)c1ccc(S(=O)(=O)N2CCN(C(=O)c3ccc(Cl)c(S(=O)(=O)N4CCOCC4)c3)CC2)cc1 (stereo unspecified) | -51.0% | 19.5 | 3.4
COc1ccc2nc(NC(=O)c3nc(S(=O)(=O)Cc4cccc(C)c4)ncc3Cl)sc2c1 | nt | nt | -17.2
Cc1cc(NCc2ccccc2)c2ccccc2n1 | -36.8% | 4.2 | -7.2
COc1ccc(N(C(=O)Cc2cccs2)C(C(=O)NC2CCCC2)c2ccncc2)cc1 (stereo unspecified) | -10.1% | 11.3 | 1.8
O=C(CS(=O)(=O)c1ccc(F)cc1)Nc1nnc(-c2ccccc2Cl)o1 | -2.1% | -3.9 | 4.3
CCOC(=O)c1ccc(NC(=O)Cn2nnc(-c3ccccc3C)n2)cc1 | -24.4% | 1.4 | 5.7
O=C(O)/C=C/c1ccc(S(=O)(=O)N(CCO)CCO)cc1 | -14.2% | 4.4 | -0.5
Cc1cc(=O)n(CCO)c(O)c1C#N | 1.8% | -23.4 | -2.7
CC[C@@H](C)[C@@H]1CN([C@@H](C)CN2CCC[C@H]2CN2C(N)=NC[C@@H]2Cc2ccccc2)C(=N)N1CCCC1CCCC1 | -3.7% | -1.0 | -35.5
O=C1N(c2ccccc2C(F)(F)F)O[C@@]1(c1ccccc1)C1CCCCC1 | 11.2% | -56.7* | -17.5
Cc1c(Nc2cc(Cl)c3nonc3c2[N+](=O)[O-])c(=O)n(-c2ccccc2)n1C | -68.2% | -101.1* | -21.2
COc1cc2cc(CCCOC(=O)c3ccc(C#N)cc3)oc(=O)c2cc1OC | 0.6% | 6.3 | 6.3
CCCCCCCCN1C(=O)[C@H](CC(=O)NCc2ccc(C)o2)C[C@@]2(C(=O)OC)CC(C)(C)CC=C12 | nt | 17.2 | -1.6
C/C(=C\C(=O)Nc1cscc1C)C(=O)O | -19.1% | -7.4 | 10.5
CCC(C)Sc1ccc(-c2nc3ccc(Cl)cn3c2NCc2ccccc2)cc1 (stereo unspecified) | 15.0% | 1.9 | -0.4
C#CCOc1ccc(OC)cc1C(c1c(C)[nH][nH]c1=O)c1c(C)[nH][nH]c1=O | -13.2% | 1.3 | 10.3
OC(CNC1CCCCC1)CON=C1CCSc2c(Cl)cccc21 (stereo unspecified) | -60.1% | -66.3* | -8.9
Cc1occc1C(=O)Nc1nn[nH]n1 | 17.4% | 9.7 | -6.2
Cc1ccc(CCNC(=O)c2cc3c(-c4ccccc4F)nn(C)c3s2)cc1 | nt | nt | 7.9
CN(CC(=O)Nc1ccccc1Cl)C(=O)COC(=O)c1ccc(Cl)nc1 | 23.7% | -3.2 | 2.9
SMILES | a7 integrin act | D3 antag | D3 ag
CC[C@@H](C)[C@@H](C(=O)N1CCN(C(=O)OC(C)(C)C)CC1)n1cc(CCCCNC(=O)OC(C)(C)C)nn1 | -37.6% | 142.4 | 53.0*
Cc1cc(C)c2c(=O)[nH]c(SCC(=O)NCc3ccccc3)nc2n1 | 21.7% | -18.8 | -5.4
CCOCCCNC(=O)c1ccc(Cn2c(=S)[nH]c3c([nH]c4ccc(OC)cc43)c2=O)cc1 | 1.9% | -9.7 | -3.5
Cc1ccc(NC(=O)C2(C)CCN2C(=O)CC(c2ccccc2)c2ccccc2)cc1 (stereo unspecified) | nt | -24.7 | 66.9*
Cc1ccc(NS(=O)(=O)c2cccc(C(=O)NC3CCN(Cc4ccccc4)CC3)c2)cc1 | -48.6% | ? | -22.2
CCc1ccc(NC(=O)Cn2nnc(-c3ccccc3N)n2)cc1 | nt | nt | 80.3*
COc1ccc(S(N)(=O)=O)cc1C(=O)NCCCN1CCN(c2cccc(Cl)c2)CC1 | 0.0% | -50.0* | 5.1
Cc1cccc(C(=O)Nc2nnc(-c3cccnc3)o2)c1 | -19.7% | -10.5 | -5.7
OC1(c2ccc(Cl)cc2)CCN(Cc2c[nH]c3ccccc23)CC1 | nt | -100.9* | -86.5
Cc1cccc(-n2nnc(C(=O)NCc3ccccc3Cl)c2N)c1 | 13.8% | 9.4 | 0.3
Cn1c(=O)n(Cc2ccccc2)c(=O)c2c1nc1n2CCCN1CCc1ccccc1 | -30.0% | 16.8 | -0.3
CC(C)(CN1CCNCC1)NS(=O)(=O)c1ccc(Cl)cc1 | -56.3% | -95.0* | -23.3
O=S(=O)(Nc1ccc(F)cc1F)c1ccc(-n2cccn2)cc1 | nt | nt | 0.4
O=C(c1ccco1)N1CCN(C(=O)c2cccs2)CC1 | 7.8% | -56.0* | -1.7
